Assay results: PubChem BioAssay (NCI)
The panel holds about 83,000 compounds, 20% with a hit somewhere; the sample as a whole holds those more often.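 Plates (96-well) were seeded with cells, treated with compound at one concentration, and incubated for 48 hours before percent growth was determined.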 A number with no mark means an inactive call. Active and inactive are the calls of the source. How the source made its calls: active means growth percent below 10; inactive means the rest.

Key:
Assay in all cases: NCI-60 one-dose screen, 48 h (100 = growth as untreated, 0 = no growth, -100 = all killed)
Conditions in all cases: 10 µM unless noted
[1] = system: HCT-15 colon
[2] = system: HT29 colon
[3] = system: SNB-75 CNS
[4] = system: SNB-19 CNS
[5] = system: U251 CNS
[6] = system: PC-3 prostate
[7] = system: SK-MEL-5 melanoma
[8] = system: UACC-62 melanoma
[9] = system: LOX IMVI melanoma
[10] = system: SK-MEL-28 melanoma

Row | SMILES | growth [1] | growth [2] | growth [3] | growth [4] [%] | growth [5] | growth [6] [%] | growth [7] | growth [8] | growth [9] | growth [10] [%]
1 | COc1cc2c(cc1OC)C(=O)C(Br)CC2 (stereo not drawn) | 17.5% | 24.1% | 53% | 85.3 | 54% | 31.2 | 53.2% | 33% | -0.506% (active) | 67.7
2 | O=C(C(=O)c1cccnc1)c1cccnc1 | 120% | 108% | 107% | 110 | 112% | 107 | 105% | 102% | 100% | 135
3 | O=C(Cn1nncc1CN1C(=O)CSC1=O)Nc1ccc(F)cc1 | 102% | 105% | 85.9% | 101 | 104% | 101 | 99.5% | 93.5% | 94.9% | 
4 | CCN1CCN(Cc2ccc(NC(=O)c3nc4ccc5[nH]ncc5c4c4c3CCCC4)cc2C(F)(F)F)CC1 | -47.8% (active) | -74.3% (active) | 80.8% | 13.9 | -85.7% (active) | 19.8 | -75.3% (active) | -68.7% (active) | -94.6% (active) | 
5 | O=C1c2ccccc2C2N1CCC1CCc3ccccc3N12 (stereo not drawn) | 94.5% | 100% | 94.3% | 96.2 | 89.7% | 76.3 | 98% | 82.2% | 100% | 109
6 | CCCCCCCCCCCCCCCc1cc(O)ccc1[N+](=O)[O-] | 73.7% | 107% | 83.1% | 99.9 | 70.1% | 59.5 | 76.1% | 67.9% | 98% | 102
7 | O=C1/C(=C\c2cccn2Cc2ccc(F)cc2)c2ccccc2N1c1c(Cl)cccc1Cl | 56.2% | 81.5% | 68.4% | 81.3 | 75.7% | 52 | 57.7% | 62% | 91.1% | 87.4
8 | CCNS(=O)(=O)c1ccc(C)cc1 | 98.5% | 117% | 85.2% | 103 | 105% | 95.7 | 140% | 106% | 100% | 115
9 | Cc1n(Cc2ccc3ccccc3n2)cc[n+]1Cc1ccc2ccccc2n1 | 100% | 62% | 65.8% | 54 | 58.8% | 55.8 | 59% | 73% | 81.9% | 72
10 | [O-]/[N+](=C\c1ccccc1)CC1(O)CCCCC1 | 98.4% | 102% | 81.1% | 99.4 | 97.6% | 108 | 105% | 102% | 101% | 106
11 | O=[N+]([O-])c1ccccc1CN1CCCCC1 | 107% | 113% | 87.8% | 106 | 110% | 91.6 | 105% | 103% | 96.6% | 117
12 | O=C1/C(=C\c2cccn2Cc2ccc(Cl)cc2)c2ccccc2N1c1c(Cl)cccc1Cl | 61.4% | 85.5% | 82.2% | 87.8 | 75.6% | 57.5 | 66.1% | 71.7% | 91.9% | 91
13 | COc1cc(Nc2ccnc3ccc(Br)cc23)cc(OC)c1OC | 30.6% | 14.2% | -4.34% (active) | 32.9 | 18.6% | 26.7 | 8.82% (active) | 30.4% | 32% | 58.3
14 | COC1=CC(c2ccc[nH]2)=N/C1=C\c1[nH]c(C)c(C(=O)CCCCCCCCC(=O)O[C@H]2CC[C@H]3C4CCc5cc(O)ccc5C4CC[C@]23C)c1C (stereo partly drawn) | 41% | 14.3% | 19.6% | 56.2 | 20.9% | 23 | -83% (active) | -48.3% (active) | -44.2% (active) | 34.5
